Source: PubChem
HIV RNase H inh-1 = inhibitors of HIV-1 reverse transcriptase RNase H | P04585 | hit rate 1.9% among 65,000 | RT-RNase H RNA/DNA duplex cleavage, fluorescence | inhibition, % at 10 µM; in the data active = inhibition above about 50%
RmlC RmlD mix = inhibitors of RmlC and RmlD coupled enzymes. hit rate 0.39% among 110,000. RmlC/RmlD coupled enzyme inhibition, 384-well mixture HTS. AID 1532. inhibition, % at 5.5 µM; in the data active = inhibition above about 30%, passing the limit was not always enough; inconclusive = no clear call, values can overlap the other calls
HIV RNase H inh-2 = confirmation of HIV-1 reverse transcriptase RNase H inhibitors | shares compounds with HIV RNase H inh-1 | Recombinant RT RNase H, fluorescent RNA/DNA duplex cleavage | inhibition, % at 10 µM | hit rate 39% among 1,000; in the data active = inhibition above about 48%; inconclusive = no clear call, values can overlap the other calls
Hits are given with their value; i = inactive; ? = inconclusive; nt = no result shown. The entries come from a sample that favours hits as a whole.

SMILES	HIV RNase H inh-1	RmlC RmlD mix	HIV RNase H inh-2
O=C(/C=C/c1cccs1)N1CCC2(CC1)Oc1ccc(Cl)cc1C(=O)C21CC(c2ccccc2)=NO1 (configuration not stated)	nt	i	nt
CCOC(=O)Nc1ccc(S(=O)(=O)Nc2cc(C)nc(C)n2)cc1	nt	i	nt
Cc1ccc(-c2cc(C(F)F)n3ncc(C(=O)Nc4ccc(S(=O)(=O)Nc5ccccc5C)cc4)c3n2)cc1	nt	i	nt
O=c1cc(O)c2ccc(O)cc2o1	nt	i	nt
COc1cccc(C2c3c(oc4ccc(Cl)cc4c3=O)C(=O)N2c2cc(C)on2)c1OC (configuration not stated)	50	i	i
Cc1cc(NC(=O)CSc2nnc(-c3ccncc3)n2N)ccc1Br	52	i	i
COC(=O)CSc1nc2c(c(=O)n(C)c(=O)n2C)n1CCC(C)C	74	i	i
CN(C)c1ccc(C(=O)Nc2nnc(-c3ccc(Cl)cc3)o2)cc1	57	i	i
O=C(O)C1Nc2c(C(=O)N3CCOCC3)cccc2C2C=CCC12 (configuration not stated)	77	i	i
CCOC(=O)C1CCCN(C(=O)c2cc(Nc3ccc(OC)cc3)nc3ccccc23)C1 (configuration not stated)	nt	i	nt
Cc1oc2cc(O)ccc2c(=O)c1N1C(=O)c2ccccc2C1=O	i	i	nt
CCn1c(CNc2nc3ccccc3n2C(C)C)nc2ccccc21	nt	i	nt
CC(CN1CCCCC1)OC(=O)C(C)(c1ccccc1)c1ccccc1 (configuration not stated)	nt	i	nt
COc1cc(OC)c(OC)cc1/C=N/NC(=S)NCC1CCCO1 (configuration not stated)	nt	i	nt
Cc1ccc(Cn2c(Sc3ncccn3)nc3c2c(=O)[nH]c(=O)n3C)cc1	i	i	nt
CC(C)OC(=O)c1c(N)n(Cc2ccco2)c2nc3ccccc3nc12	i	i	nt
CCCCn1c(SCC(N)=O)nc2ccc(N3CCOCC3)cc2c1=O	nt	i	nt
Cc1cc(C)nc(Nc2nc3ccccc3[nH]2)n1	i	i	nt
O=C(c1ccccc1F)N1CCN(S(=O)(=O)c2ccc(S(=O)(=O)N3CCCCC3)cc2)CC1	77	i	78
COCOc1ccc(C2CC(=O)c3c(OCOC)cc(OCOC)cc3O2)cc1 (configuration not stated)	nt	i	nt
CCC(C)C(NC(=O)C1CCC(C)CC1)C(=O)NCc1ccccn1 (configuration not stated)	nt	i	nt
Cc1ccc(-c2ccc(CCC(=O)O)o2)cc1	nt	i	nt
CCCNS(=O)(=O)c1cccc(C(=O)NC2CCCc3ccccc32)c1 (configuration not stated)	nt	i	nt
COc1cc(CCN2C(=O)c3cccc4cccc(c34)C2=O)c(S(=O)(=O)NCCCO)cc1OC	nt	i	nt
Cc1ccc(N2CCn3c2nc2c3c(=O)n(CCc3ccccc3)c(=O)n2C)cc1	64	nt	i
SMILES	HIV RNase H inh-1	RmlC RmlD mix	HIV RNase H inh-2
N#Cc1cc(-c2ccccc2)nn1-c1ccccc1	91	i	56
O=C(NCC1CC1)C1(C(F)(F)F)CC(CCCO)CCCO1 (configuration not stated)	nt	i	nt
c1ccc(Cc2nnc3sc(-c4ccc5c(c4)OCO5)nn23)cc1	85	i	i
CCc1cc(=O)oc2c(C)c(O)c(CN3CCCCC3)cc12	i	93	nt
CCOC(=O)c1ccc2c(c1)NC(=O)C(N1CCN(c3ccc(OC)cc3)CC1)S2 (configuration not stated)	85.3	i	i
CCn1c(SCC(=O)Nc2ccc(C)cc2)nnc1-c1ccc(O)cc1	nt	i	nt
COc1ccc(Cl)cc1N1Cc2ccccc2C1	nt	i	nt
Cc1noc(C)c1S(=O)(=O)Nc1ccc(C(=O)N2CCc3ccccc3C2)cc1	i	i	nt
CSC(=NC#N)N1CCN(c2ccc(Cl)cc2)CC1	nt	i	nt
CCOc1ccc(C(=O)Nc2cc(C)c3c(=O)oc4ccccc4c3n2)cc1	65.4	i	i
O=C(O)CN(c1ccccn1)S(=O)(=O)c1ccccc1	nt	i	nt
CC1CCN(S(=O)(=O)c2ccc(NC(=O)Cn3nnc(-c4ccccc4F)n3)cc2)CC1	69	i	i
O=C1NC(c2ccccn2)Nc2sc3c(c21)CCC3 (configuration not stated)	i	i	nt
CCOC(=O)C1Nc2c(F)cc(C)cc2C2C=CCC12 (configuration not stated)	nt	i	nt
Cc1ccc(-c2nn(-c3cc(Cl)ccc3[N+](=O)[O-])c(=O)c3ccccc23)cc1C	nt	i	nt
Cc1cccc(S(=O)(=O)Nc2ccc(C)c3c2OC(C)(C)C3)c1	nt	i	nt
Cc1nc(CC(=O)N2CCN(c3cccc(C)c3C)CC2)cs1	i	i	nt
COCc1nc2ccccc2n1CCOc1ccccc1OC	80	i	i
Cc1cc(C)nc(Sc2nc(Cl)nc(N(c3ccccc3)c3ccccc3)n2)n1	nt	i	nt
Cc1ccc2c(c1C)NC(C(=O)O)C1CC=CC21 (configuration not stated)	96	i	69
CCCc1cc(C(=O)Nc2sc(C(C)=O)c(C)c2C(=O)OCC)no1	68	i	?
Cc1coc(NC(=O)CSc2nc(-c3ccc(Cl)cc3)cc(C(F)(F)F)c2C#N)n1	nt	i	nt
CCNC(=S)N1CCC(c2nc3ccccc3s2)CC1	nt	i	nt
C#Cc1ccc([C@H]2C=C(C(=O)N3CCN(Cc4ccc5c(c4)OCO5)CC3)O[C@@H](OCC)[C@@H]2CCCO)cc1	nt	i	nt
COC(=O)C(N)CCCCN (configuration not stated)	nt	i	nt
SMILES	HIV RNase H inh-1	RmlC RmlD mix	HIV RNase H inh-2
COC(=O)c1sc(NC(=O)CSc2nnnn2-c2ccc(C)cc2C)nc1C	63.8	i	i
Cc1ccc(-n2c(N)c(C(N)=O)sc2=S)cc1	95	i	64
Cc1ccc(-n2nnnc2SCC(=O)N2CC(=O)Nc3ccccc32)cc1	nt	i	nt
COCCNC(=O)c1c(N)n(/N=C/c2cccs2)c2nc3ccccc3nc12	i	i	nt
CC(C)C[C@H](N)c1cn([C@@H](Cc2ccc(O)cc2)C(=O)N2CCNCC2)nn1	nt	i	nt
CCS(=O)(=O)N1CCN(S(=O)(=O)c2ccc(F)cc2)CC1	i	i	nt
O=C(O)C[C@H]1c2ccccc2S(=O)(=O)N1c1ccccc1	nt	i	nt
COc1cc(C2c3c(oc4ccc(Cl)cc4c3=O)C(=O)N2Cc2ccco2)cc(OC)c1OC (configuration not stated)	i	nt	nt
O=C(NC1CC1)C1=C[C@H](c2ccc(C(F)(F)F)cc2)C[C@H](OCc2ccc(CO)cc2)O1	nt	i	nt
COC(=O)c1cc(=O)nc2sc3ccccc3n12	i	i	nt
O=C(Nc1nc(-c2ccncc2)cs1)c1ccco1	59	i	56
Cc1ccn(C(=O)c2cc3cc(Cl)ccc3oc2=O)n1	nt	i	nt
CCOC(=O)C(C)Sc1nc2c(c(=O)[nH]c(=O)n2C)n1Cc1ccc(Cl)cc1 (configuration not stated)	71	i	i
O=C(NCC1CCCO1)c1coc2nc3ccccc3nc12 (configuration not stated)	i	i	nt
COc1ncccc1-c1nnn(-c2ccc(F)cc2)n1	nt	i	nt
